Results on 8 molecules are retold here after PubChem BioAssay (NCI).

SMILES strings stand for the structures. About 83,000 compounds went through this panel and 20% of them were active in at least one assay; those are over-represented in the sample as a whole.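 Percent growth is the endpoint: 0 to 100 indicates growth inhibition (40 means 60% inhibition), 0 means no net growth, and negative values indicate cell death.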 Values without a mark were called inactive. The source made the active and inactive calls. How the source made its calls: active means growth percent below 10; inactive means the rest.

Among the test systems are NCI-H23 lung; NCI-H226 lung; NCI-H322M lung; HOP-62 NSCLC; NCI-H460 lung; HOP-92 NSCLC; NCI-H522 lung; A549/ATCC NSCLC; 786-0 renal; DU-145 prostate; K-562 leukemia; MALME-3M melanoma; MDA-MB-231 breast; RXF 393 renal; SF-268 CNS; SF-295 CNS; SF-539 CNS; UACC-257 melanoma; M14 melanoma; COLO 205 colon.
Common to all, as to experiment: NCI-60 one-dose screen, 48 h (100 = growth as untreated, 0 = no growth, -100 = all killed)
Common to all, as to details: 10 µM unless noted

Turning to `COc1ccc(/C=C2/C(=O)Nc3cc(Cl)c(-c4csc(N)n4)cc32)cc1`, the growth with NCI-H23 lung is 58%; with NCI-H226 lung, 69.2%; with NCI-H322M lung, 68.3%; in the test with HOP-62 NSCLC it was 50.1%; in the test on NCI-H460 lung, 42.7%; in the test on HOP-92 NSCLC it was 43.1%. Moreover, the growth was 21.6% in the test on NCI-H522 lung; 48.5% with A549/ATCC NSCLC; 62.3% in the test with 786-0 renal; 67.5% with DU-145 prostate; 13.6% in the test on K-562 leukemia; 75.1% in the test with MALME-3M melanoma. Besides, the growth in the test with MDA-MB-231 breast is 27.3%; in the test with RXF 393 renal, 59.7%; in the test with SF-268 CNS, 58.7%; in the test on SF-295 CNS, 52.4%; in the test on SF-539 CNS, 37.8%; in the test on UACC-257 melanoma, 82.7%. Also, in the test with M14 melanoma, the growth is 29.9%.

Regarding `Cc1cc(Nc2ccc(Cl)c(Cl)c2)nc(N)n1`, the growth is 89.5% in the test on NCI-H23 lung; 92% in the test with NCI-H226 lung; 110% in the test on NCI-H322M lung; 98.3% in the test with HOP-62 NSCLC; 94.3% in the test on NCI-H460 lung; 97.7% in the test with HOP-92 NSCLC. Moreover, the growth in the test on NCI-H522 lung was 78.3%; with A549/ATCC NSCLC it was 71.8%; with 786-0 renal, 78.9%; with DU-145 prostate, 94.3%; in the test on K-562 leukemia, 87.4%; in the test on MALME-3M melanoma, 121%. In addition, the growth is 101% in the test with MDA-MB-231 breast; 72.9% in the test on RXF 393 renal; 95.2% in the test with SF-268 CNS; 96.8% in the test with SF-295 CNS; 99.9% in the test with SF-539 CNS; 77.1% in the test on UACC-257 melanoma. Also, the growth in the test with M14 melanoma is 91.6%.

With `CC[C@@]1(O)C(=O)OCc2c1cc1n(c2=O)Cc2c-1nc1ccccc1c2/C=N/OC(C)(C)C`, the growth was -4.17% (active) in the test on NCI-H23 lung; -78.7% (active) in the test with NCI-H226 lung; 12.4% in the test with NCI-H322M lung; -24.1% (active) in the test on HOP-62 NSCLC; 1.16% (active) in the test with NCI-H460 lung; -11.8% (active) in the test with HOP-92 NSCLC. Besides, the growth in the test on NCI-H522 lung is -47.8% (active); in the test with A549/ATCC NSCLC it was -11% (active); with 786-0 renal it was 2.49% (active); in the test with DU-145 prostate, 6.82% (active); with K-562 leukemia, 7.64% (active); in the test on MALME-3M melanoma it was -15.3% (active). Further, the growth in the test with MDA-MB-231 breast was 24.2%; in the test on RXF 393 renal, -47.5% (active); in the test with SF-268 CNS it was 2.41% (active); in the test on SF-295 CNS, -1.63% (active); in the test on SF-539 CNS, -24.4% (active); with UACC-257 melanoma it was -44% (active). In the test with M14 melanoma, the growth was -18% (active).

Take `CCCCn1c(-c2cccc(OC)c2)nc2cc(OC)c(OC)cc2c1=O`: the growth with NCI-H23 lung is 87.3%; in the test with NCI-H226 lung it was 92.8%; in the test on NCI-H322M lung it was 197%; in the test with HOP-62 NSCLC, 45.7%; in the test with NCI-H460 lung, 115%; with HOP-92 NSCLC, 83.1%. Besides, the growth in the test on NCI-H522 lung is 92.4%; in the test with A549/ATCC NSCLC it was 11.3%; with COLO 205 colon, 117%; with DU-145 prostate it was 93.4%; in the test on K-562 leukemia it was 77.9%; with MALME-3M melanoma, 252%. In addition, the growth in the test with MDA-MB-231 breast was 89.2%; with SF-268 CNS, 95.4%; in the test with SF-295 CNS, 99.5%; with SF-539 CNS it was 108%; with UACC-257 melanoma, -16.6% (active); in the test on M14 melanoma it was 107%.

Consider `Cc1cccc(CC(=O)c2ccccc2)n1`, for which the growth was 94.5% in the test with NCI-H23 lung; 95.8% in the test with NCI-H226 lung; 87.3% in the test with NCI-H322M lung; 78.4% in the test on HOP-62 NSCLC; 95.7% in the test with NCI-H460 lung; 82.2% in the test with HOP-92 NSCLC. Also, the growth in the test on NCI-H522 lung is 80.9%; in the test with A549/ATCC NSCLC it was 74.2%; in the test with 786-0 renal, 94.4%; in the test with DU-145 prostate, 100%; in the test on K-562 leukemia, 81.8%; in the test on MALME-3M melanoma it was 92.1%. Further, the growth was 89% with MDA-MB-231 breast; 91% in the test with RXF 393 renal; 95.5% in the test on SF-268 CNS; 85.4% with SF-295 CNS; 96.8% with SF-539 CNS; 92.7% in the test with UACC-257 melanoma. In the test with M14 melanoma, the growth was 85.5%.

As to `Cn1c2ccccc2c2ssc(=S)c21`, the growth in the test on NCI-H23 lung was 92.4%; in the test with NCI-H226 lung it was 105%; in the test with NCI-H322M lung, 89.9%; in the test with HOP-62 NSCLC, 110%; in the test on NCI-H460 lung it was 106%; with HOP-92 NSCLC it was 88.6%. The growth in the test with NCI-H522 lung is 85.7%; in the test with A549/ATCC NSCLC, 99.7%; in the test with 786-0 renal, 98.5%; in the test with DU-145 prostate, 116%; with K-562 leukemia, 82.9%; with MALME-3M melanoma it was 81.9%. The growth in the test on MDA-MB-231 breast was 99.9%; in the test with RXF 393 renal, 108%; in the test on SF-268 CNS, 103%; in the test on SF-295 CNS, 97.3%; with SF-539 CNS, 97.5%; in the test on UACC-257 melanoma, 98.8%. Further, in the test on M14 melanoma, the growth is 89.3%.

For the molecule `CCc1c(C)c2cc(-n3c(-c4ccc(OC)cc4)csc3=N)c(O)c(C)c2oc1=O`, the growth in the test with NCI-H23 lung was 26.7%; with NCI-H226 lung it was 56%; with NCI-H322M lung, 54.5%; with HOP-62 NSCLC it was 30.4%; with NCI-H460 lung, 11.1%; with HOP-92 NSCLC it was 33.5%. Besides, the growth is -46.5% (active) with NCI-H522 lung; 26.3% in the test with A549/ATCC NSCLC; 21.5% with 786-0 renal; 17.7% in the test on DU-145 prostate; 5.33% (active) in the test on K-562 leukemia; 15.3% in the test on MALME-3M melanoma. In addition, the growth in the test with MDA-MB-231 breast is 13.4%; in the test with RXF 393 renal, 27.8%; in the test with SF-268 CNS it was 16.5%; with SF-295 CNS it was 20.8%; in the test with SF-539 CNS, -0.811% (active); with UACC-257 melanoma, 60.8%. In addition, the growth in the test on M14 melanoma is 9.77% (active).

Regarding `NC(CSC(c1ccccc1)(c1ccccc1)c1ccc(F)cc1)C(=O)O` (stereo not given), the growth in the test with NCI-H23 lung was 14.4%; in the test with NCI-H226 lung it was 61.8%; in the test with NCI-H322M lung, 28.7%; with HOP-62 NSCLC, -28.7% (active); in the test on NCI-H460 lung, 2.02% (active); with HOP-92 NSCLC, -24.3% (active). The growth was -59.1% (active) with NCI-H522 lung; 11.7% with A549/ATCC NSCLC; -50.8% (active) in the test with 786-0 renal; -40.3% (active) in the test on DU-145 prostate; -4.92% (active) in the test on K-562 leukemia; 30.6% in the test with MALME-3M melanoma. In addition, the growth is -18.6% (active) with MDA-MB-231 breast; 24.4% in the test with SF-268 CNS; 0.119% (active) in the test on SF-295 CNS; -7.79% (active) with SF-539 CNS; -15.2% (active) in the test with UACC-257 melanoma; -55.4% (active) in the test with M14 melanoma.
